Source: ChEMBL document CHEMBL4513216, “Probing the Open Global Health Chemical Diversity Library for Multistage-Active Starting Points for Next-Generation Antimalarials” (ACS Infect Dis, 2020)
About 8,600 (12%) of roughly 69,000 compounds showed an effect of 50% or more. What follows is part of a selection rich in strong results, with near analogues and random picks from the rest.

Test system: Plasmodium berghei
Test: Screen against P. berghei liver stage (PbLuc), transformed with Luciferase, at 10uM
Type: functional, HepG2
Details: tested at 10 uM

SMILES	INHIBITION
O=c1cc2c(nn1CN1CCOCC1)CCC2	-1.58%
CCCc1ccc(S(=O)(=O)NC(=O)CCC2CCCO2)cc1 (centres undefined)	4.71%
c1ccc(Oc2ncccc2CNCc2ccccn2)cc1	19.7%
CN(C)[C@@H]1CCN(S(=O)(=O)C2CC2)[C@H]1Cc1ccccc1	27.5%
CCc1nc(CN(C)C2CCN(Cc3cnc(C)cn3)C2)no1 (centres undefined)	67.5%
CCc1nc(CN(C)C2CCCN(c3cccnn3)C2)no1 (centres undefined)	14.1%
Cc1noc(C(C)N2CCN(Cc3nc(C)c(C)o3)CC2)n1 (centres undefined)	-2.143%
O=C(c1cc(=O)n(-c2ccccc2)[nH]1)N1CCCC(c2ccn[nH]2)C1 (centres undefined)	55%
O=C(NC1CCCOc2cc(Cl)ccc21)c1ccc(=O)[nH]n1 (centres undefined)	-10.9%
CCc1nccn1CC(=O)Nc1cccc(C(=O)OC)c1	-10.9%
COc1ccc(CC(=O)NCC(O)c2sccc2C)cc1OC (centres undefined)	53.8%
N#Cc1ccc(OCCN2CCc3cncnc3C2)cc1	9.54%
CC(C)Oc1cccc2c1c(NC(=O)CN(C)C)nn2CC(F)(F)F	7.77%
CCc1nnsc1C(=O)NC1CCN(c2ccccn2)CC1	-7.9%
CNC(=O)c1c(C)cccc1NCC(=O)Nc1cc(C)nn1C	19.1%
COCCN1CCC(CNC(=O)C2(c3cc(C)cc(C)c3)CCC2)C1 (centres undefined)	40.9%
CN(C)CC1CSCCCN1C(=O)c1cccc(C(F)(F)F)c1 (centres undefined)	4.35%
O=C(CCc1ccccc1)N1CCCC(c2n[nH]c3nccnc23)C1 (centres undefined)	32.8%
CC(C)c1nc(CNC2CCCN(c3cccnn3)C2)no1 (centres undefined)	78.2%
CCc1ccc(CN2CCC3(CC2)C(=O)N(C)CCN3CC2CC2)cc1	-17.1%
CCN(CC)C(=O)Cn1ccc2cc(NC(=O)C3CCCCC3)ccc21	-3.202%
CNC(=O)CS(=O)(=O)Cc1cc(Cl)c2c(c1)OCCCO2	6.14%

SMILES	INHIBITION
Cc1cccc(CN2CCC3(CCCN(C(=O)c4ccoc4)C3)C2=O)n1 (centres undefined)	-3.52%
Cc1cccnc1NC(=O)NC(CCO)C(C)(C)C (centres undefined)	28.3%
CCCn1ncc(CN2C[C@@H]3CCCN3C[C@H]2CCSC)c1C	37.6%
c1cncc(OCc2noc3c2CN(Cc2ccoc2)CC3)c1	-3.95%
COc1cc(CCC(=O)N2CCC(c3cnccn3)CC2)on1	36.15%
Cc1ccc(S(=O)(=O)NC(=O)C2(c3ccc(F)cc3)CCC2)c(C)c1	20%
CCCN1CCc2[nH]cnc2C12CCN(C(=O)Cn1ccnc1C)CC2	57%
Cc1cccc(CN2C[C@@H]3OCCN(S(=O)(=O)N(C)C)[C@@H]3C2)n1	54.1%
CC(=O)NC1CCCN(Cc2ccc(OCc3ccccn3)cc2)C1 (centres undefined)	41.8%
CC(C)n1c2ccccc2c2c1cc(C(=O)N(C)C)n2C(=O)N(C)C	47.5%
CS(=O)(=O)CCCN(CCCO)C1CCc2ccccc21 (centres undefined)	21.7%
CCN(CC(C)O)C(=O)Nc1cnn(CCOC)c1 (centres undefined)	29.8%
Fc1ccc(CN2CCCn3cnc(COCC4CC4)c3C2)cc1	45.8%
O=C(NCc1cccc(F)c1F)c1cc(CN2CCCC(O)C2)on1 (centres undefined)	34.1%
CCc1cnc2c(c1Nc1ccc(C)c(F)c1)c(=O)n(C)c(=O)n2C	53.1%
CC(C)(C)C(=O)NCCC(=O)NCCc1ccn(-c2ccccc2)n1	23.4%
O=C(c1ccc(F)cc1)N1CCC2(CC1)CC(N1CCOCC1)C2	-24.5%
O=C(CC1CCCC1)N1CCN2C[C@@H](CO)[C@H](c3ccccc3)[C@H]2C1	-16.4%
CCN(Cc1ccoc1)C(=O)c1cc(C)c(C)c(S(N)(=O)=O)c1	-5.94%
COc1ccc(C(=O)NCCN2CCC(c3cccs3)CC2)cc1OC	17.1%
COc1cccc(CN2CCCCCC2c2cccc(C)c2)c1O (centres undefined)	56.1%
CCOCC1CN(Cc2ccc3c(c2)OCO3)Cc2nccn2C1 (centres undefined)	29%

SMILES	INHIBITION
CN1C[C@H]2CC[C@@H](C1)N(Cc1ccccc1OCCN1CCOCC1)C2	-154%
NCC(=O)N1CCCC1c1nccnc1Nc1ncccn1 (centres undefined)	59%
O=S(=O)(CCCNC1CCc2ncnn2C1)c1ccccc1 (centres undefined)	31.3%
Cc1ccc(OC2(C(=O)O)CCN(C(=O)CCc3ccco3)CC2)cc1	31.4%
Cc1ccc(CNC(c2ccc(F)cc2)c2nccn2C)o1 (centres undefined)	52.6%
Cn1ccc(CN2CCC(CO)CC2)cc1=O	-10.8%
CNC(=O)c1cnc(C=Cc2ccc(O)c(OC)c2)s1	-84.4%
Cc1cc(C(=O)NCc2cccnc2N2CCCC(O)C2)c(C)o1 (centres undefined)	55%
CN1C(=O)COc2ccc(C(=O)Cn3cnc4ccccc4c3=O)cc21	-35.1%
Cc1cc(C)c(CN2CCCC23Cc2ccccc2CNC3=O)c(C)c1 (centres undefined)	68.9%
CC(C(=O)N1CCCCC1)N1CCN(c2nccs2)CC1 (centres undefined)	41.3%
Cc1occc1C(=O)N1CCO[C@H]2[C@H](Oc3cccnc3)CC[C@@H]21	18.6%
O=C(CC1CCCO1)N1CCCN(c2cccnn2)CC1 (centres undefined)	7.12%
CN(CC(=O)N1CC(C)(C)[C@](O)(C2CC2)C1)Cc1cccnc1	-3.94%
FC(F)(F)c1ccc2nc([C@H]3CCN(C4CCCCC4)C3)[nH]c2c1	73.7%
CCN(CC)CCNC(=O)CCc1c(C)nn(-c2ccc(Cl)cc2)c1C	63.9%
COCC(=O)N1CCC(c2nc3ccc(N4CCCC4)cn3n2)CC1	-18.2%
Cn1cc(CN(Cc2cccc(-n3cccn3)c2)C2CC2)cn1	49%
NC(=O)COc1ccc(CNCc2ccc(F)c(F)c2)cc1	-33.2%
Cn1ccc(C(=O)N2CCC3(CCN3c3ncccn3)C2)n1 (centres undefined)	22.6%
COc1ncc(-c2cc(NCCN(C)C)nc3[nH]ccc23)c(OC)n1	49%
CCc1nnc2n1CCN(C(=O)c1ccc(-c3ccco3)[nH]c1=O)C2	-19.6%

SMILES	INHIBITION
OCCn1cc(CN2CCN(CCOc3ccc(F)cc3)CC2)cn1	39.5%
Cc1ccc(CN(CCCO)Cc2nc3ccccc3[nH]2)s1	29.1%
O=C(NCc1cccs1)[C@H]1CC[C@@H]2[C@@H](CCN2C2CCC2)O1	-4.88%
Cc1cc2c(c(=O)n1CCC(=O)O)C=CC(C)(C)O2	10.9%
O=C(O)c1ccnc(SCc2ccccc2)c1	13.5%
N#CC(NC(=O)CNC(=O)c1ccccc1)c1ccsc1 (centres undefined)	18.5%
N#CCCSc1sc2c(O)cc(O)nc2c1C#N	38.2%
CCn1c(=O)c2cc(S(N)(=O)=O)ccc2n(CC)c1=O	2.84%
Cc1ccc(C(=O)N2CCC3(CC2)CN(CCN(C)C)C(=O)O3)c(F)c1	42.1%
CC(=O)Cc1c(C)nn(-c2cncc(C(N)=O)c2)c1C	-27.5%
CNC(=O)[C@H]1C[C@@H]2CN(C(=O)c3occc3C)C[C@@H]2N1S(C)(=O)=O	-0.371%
CC(C)c1noc(CCC(=O)NC(C)c2ccccn2)n1 (centres undefined)	-40.96%
Cc1ncsc1CN1C[C@@H](O)[C@](O)(CNC(=O)c2ccccn2)C1	18.9%
CCc1nccn1CC1CCCN1S(=O)(=O)N1CCCOCC1 (centres undefined)	-9.39%
Cc1ncccc1NC(=O)[C@@H]1CCO[C@@H]2CCN(c3ccccc3)C[C@@H]21	41.4%
CC(C)c1ncc(CNC2(c3ccc(Cl)cc3)CC2)cn1	-33.4%
O=C1N(Cc2ccc(F)c(F)c2)CCCC12CCN(C1CCCC1)C2 (centres undefined)	37.4%
O=C(CCc1nc(-c2ccccc2)no1)N[C@H]1COC[C@@H]1N1CCCC1	-12.1%
NC(=O)COc1ccc(CNCc2ccc(F)cc2)cc1	9.52%
CC(C)C(=O)N1CCC(n2nc(-c3ccco3)ccc2=O)CC1	61.7%
COc1ccc2c(c1)CCCN2C(=O)c1cccc(N(C)C)c1	87.9%
CN(CCCc1cnn(C)c1)Cc1cc2n(n1)CCCNC2	49.4%

SMILES	INHIBITION
Cc1noc(C)c1CN(C)C(=O)NC(C)c1cccs1 (centres undefined)	-55.1%
O=S(=O)(CCN1CCN(c2ccccc2O)CC1)c1ccc(Br)cc1	18.9%
CNC(=O)c1cn[nH]c1C1(C)CCCN(Cc2ccccn2)C1 (centres undefined)	17.1%
COCCC1COC2(CCN(C(=O)Cc3ccccc3)CC2)C1 (centres undefined)	28.7%
CCN1CCC(CNS(=O)(=O)N2CCc3ccccc3C2)C1 (centres undefined)	45.4%
Cn1ncc2c(NCCOc3ccc(F)cc3)nc(C3CCCC3)nc21	77.1%
O=C(NCC1CCOC1)Nc1ccc(OCC(F)(F)F)nc1 (centres undefined)	23.2%
O=C(Cc1cccnc1)NCCS(=O)(=O)c1ccccc1F	33.7%
CC(C)n1c(=O)c2sccc2n(CC(=O)Nc2ccccc2)c1=O	52.4%
Nc1cc(C(=O)N2C[C@@H]3CC[C@H]2CN(Cc2cccnc2)C3)ccn1	4.64%
COCCCN1CC2(CCCN(CCn3cc(Cl)cn3)C2)CCC1=O (centres undefined)	17.4%
CC(=O)N1CCn2c(C(=O)N(C)C)cnc2C1	47.8%
CC(C)c1cc(C(=O)NCC2CCCN(C(C)C)C2)n(C)n1 (centres undefined)	34.1%
Cc1cccc(C(=O)N2CC[C@H]3C[C@@H](C)O[C@@H]3C2)n1	7.31%
CC(=O)N1N=C(COc2ccc3c(c2)OCO3)OC1c1cccc(Cl)c1 (centres undefined)	61.5%
COc1ccc(Cc2ncc3c(n2)CN(C(=O)C(C)(C)OC)C3)cc1	11.2%
CCN(CC)C(=O)Cn1ccc2cc(NC(=O)COC)ccc21	-7.267%
Cc1nc(CN2CC(CO)Oc3ccccc32)sc1C (centres undefined)	-10.3%
O=C(c1cscn1)N1C[C@H]2CN(Cc3nccs3)C[C@H]2C1	62.5%
O=C(c1ccc(-c2cccc3c2CCNC3)o1)N1CCOCC1	39.1%
O=C(c1c[nH]c(=O)c(Cl)c1)N1C[C@H]2CC[C@@H](C1)N(Cc1ccccc1)C2	-23.2%
